# A selection: hits, their analogues and other compounds. The true share with any hit is near 12%.
# BAZ2B inh = blocks human BAZ2B. AlphaScreen BAZ2B-H3K14Ac peptide displacement. actives 4.4% (n = 360,000). Q9UIF8. Potency, µM (titrated, usually from 114 µM), inactives show at the top dose activity change, negative = inhibition, actives largely listed as inhibitors; note: % is set by controls: 0 for no effect and ±100 for the full control effect; nearly all actives have a fitted effect of over 60% in size
#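 Inhibition is scored as reduced AlphaScreen emission. The BAZ2B/b-H3(5-23)K14Ac complex (50 nM each) in PBS pH 7.4, 0.01% Tween-20 meets compound (up to 110 uM) for 30 min at RT before bead addition.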
# PLK1 PBD block = inhibitors of human PLK1 polo-box domain binding; Plk1 PBD binding of FITC phosphopeptide, fluorescence polarization; P53350; actives 2.8% (n = 360,000); Potency, µM, for the others: max response, negative = inhibition, actives largely listed as inhibitors; note: series mostly up to about 57 µM; % is set by controls: 0 for no effect and ±100 for the full control effect; nearly all actives have a fitted effect of over 65% in size
# Sfp inh = inhibitors of Bacillus subtilis Sfp phosphopantetheinyl transferase; Biochemical Sfp PPTase activity, qHTS; Potency, µM, for inactives: largest response in the series, negative = inhibition, actives largely listed as inhibitors; actives 3.5% (n = 310,000); AID 1490;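 note: the enzyme is Sfp with the accession as filed and its product quenches rhodamine fluorescence; 0% = enzyme reaction without inhibitor and -100% = no enzyme wells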
#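 With Hepes-Na pH 7.6 buffer containing 10 mM MgCl2, Sfp (15 nM) modified BHQ-2-YbbR (12.5 uM) using rhodamine-CoA (5 uM). Two reads 30 minutes apart at 525/598 nm yielded each well's rate.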
# G9a block = inhibitors of human histone lysine methyltransferase G9a. actives 8.8% (n = 350,000). G9a H3K9 monomethylation, AlphaScreen, 2 h. Q96KQ7. Potency, µM (highest dose often 102 µM), for the others: top-dose activity, negative = inhibition, usual class: inhibitors; note: % is set by controls: 0 for no effect and ±100 for the full control effect; nearly all actives have a fitted effect of over 75% in size
#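 G9a (20 nM) preincubated 15 min RT with compounds, then 500 nM biotinylated H3K9 peptide and 20 uM SAM added; 2 h RT reaction. Monomethyl-H3K9 product detected by AlphaScreen with anti-H3K9me1 antibody, streptavidin donor and anti-rabbit IgG acceptor beads.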
# JMJD2A Tudor inh = inhibitors of human JMJD2A Tudor domain. O75164. AlphaScreen JMJD2A-Tudor / H3K4me3 peptide binding. Potency, µM (series often up to 114 µM), without a hit: at the top dose activity change, negative = inhibition, actives largely listed as inhibitors. actives 4.4% (n = 390,000). AID 504339; note: % is set by controls: 0 for no effect and ±100 for the full control effect; nearly all actives have a fitted effect of over 50% in size
# Target sequence (O75164 whole entry, looked up, the tested form may be a part): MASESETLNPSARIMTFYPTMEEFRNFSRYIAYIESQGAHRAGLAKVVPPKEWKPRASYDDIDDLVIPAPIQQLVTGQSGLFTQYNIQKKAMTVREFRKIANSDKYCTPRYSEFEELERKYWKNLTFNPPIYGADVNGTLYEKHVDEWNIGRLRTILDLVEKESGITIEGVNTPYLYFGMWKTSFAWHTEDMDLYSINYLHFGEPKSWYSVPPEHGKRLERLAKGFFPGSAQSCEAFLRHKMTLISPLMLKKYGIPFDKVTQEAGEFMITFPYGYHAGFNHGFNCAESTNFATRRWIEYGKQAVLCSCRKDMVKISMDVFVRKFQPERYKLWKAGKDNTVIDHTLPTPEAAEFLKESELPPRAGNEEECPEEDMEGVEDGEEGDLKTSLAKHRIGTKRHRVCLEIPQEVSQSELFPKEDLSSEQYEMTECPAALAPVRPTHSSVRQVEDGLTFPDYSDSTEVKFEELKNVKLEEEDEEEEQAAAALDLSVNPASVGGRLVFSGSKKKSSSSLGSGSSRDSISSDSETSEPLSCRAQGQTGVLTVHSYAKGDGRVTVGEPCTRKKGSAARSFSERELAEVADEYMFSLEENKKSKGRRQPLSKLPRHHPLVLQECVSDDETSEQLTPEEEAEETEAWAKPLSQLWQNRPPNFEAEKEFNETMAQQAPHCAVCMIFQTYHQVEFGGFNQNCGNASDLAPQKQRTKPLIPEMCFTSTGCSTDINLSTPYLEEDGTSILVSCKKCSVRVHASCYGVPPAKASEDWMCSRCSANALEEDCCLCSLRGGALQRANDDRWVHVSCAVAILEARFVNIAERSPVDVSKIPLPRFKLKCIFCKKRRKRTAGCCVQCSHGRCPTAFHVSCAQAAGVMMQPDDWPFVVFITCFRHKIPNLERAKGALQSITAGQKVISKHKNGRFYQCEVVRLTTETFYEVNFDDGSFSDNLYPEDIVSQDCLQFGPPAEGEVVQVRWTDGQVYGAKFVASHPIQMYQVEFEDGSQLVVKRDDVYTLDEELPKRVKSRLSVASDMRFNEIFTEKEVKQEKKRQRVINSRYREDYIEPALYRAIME
# HP1b binding inh = blocks HP1-beta chromodomain binding to methylated histone tails; AID 540317; AlphaScreen HP1-beta / biotin-H3K9me3 peptide binding; actives 0.56% (n = 390,000); Potency, µM (series often up to 114 µM), inactives show top-dose activity change, negative = inhibition, hits mostly inhibitors; note: nearly all actives have a fitted effect of over 70% in size
#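 Compound inhibition of the preformed complex between 50 nM HP1-beta and 50 nM biotinylated H3K9me3 peptide was read by AlphaScreen. Buffer was PBS pH 7.4 with 0.01% Tween-20. Incubations ran 30 min at room temperature, with 10 ug/mL donor/acceptor beads.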
# * hit, by the source's call; ? = inconclusive; · = no result given; [ ] = another dose, or the depositor's remark. Calls come from the whole dose curve; as a rule, active = well fitted curve in the direction sought with a large enough effect; inconclusive = small, poorly fitted or top-dose-only effect, or another doubt; inactive = no such curve, though single readings can be large; an effect the other way counts as inactive or inconclusive. Potency is the fitted concentration of half-maximal effect.
SMILES,BAZ2B inh,PLK1 PBD block,Sfp inh,G9a block,JMJD2A Tudor inh,HP1b binding inh
C=CCN1c2ccccc2[C@]23C[C@@H](C(=O)OC)N(S(=O)(=O)CCCC)C2=NC(C(=O)OC)=C(C(=O)OC)[C@H]13,·,·,1%,·,·,·
O=C(NNC(=O)c1ccccc1F)c1ccc2nc[nH]c2c1,?,5%,18%,15%,-14%,33%
Cc1nnc(SCC(=O)NCc2ccc3c(c2)OCO3)[nH]c1=O,-32%,-2%,?,50µM*,-17%,24%
Cc1cccc(N2CCN(c3nc4ccc(C)cc4n4cnnc34)CC2C)c1 (centres undefined),?,·,·,?,?,0%
CCC(=O)Nc1ccc(N2CCN(Cc3ccccc3)CC2)cc1,-6%,-20%,12%,50µM*,-16%[11.4 µM],26%
CN(C)c1ccc(/C=N/NC(=O)C(=O)N2CCCCCC2)cc1,-24%,-6%,17%,?,-20%,-9%
Cc1ccc(N2CC(NC(=O)c3cccc(Cl)c3)CC2=O)cc1C (centres undefined),1%,·,·,-45%[59 µM],-18%,22%
COc1ccccc1CNC(=O)c1ccc2ccccc2n1,79µM*,-9%,-2%,10%,-6%,41%
Oc1cccc2ccc[n+](CC(O)Cn3c4ccccc4c4ccccc43)c12 (centres undefined),?,-3%,-28%,7.9µM*,-35%,-6%
Cc1ccc(-n2c(C)cc3c2CC(C)(C)CC3=O)cc1C,?,-9%,9%,?,56µM*,-28%
O=C(COC(=O)/C=C/c1ccc(Cl)cc1)NCCN1C(=O)CSC1=O,-12%,17µM*,27%,-26%,?,?
COC(=O)C1=C(C)N(CCCC(=O)O)C(=O)NC1c1cc2c(cc1[N+](=O)[O-])OCO2 (centres undefined),?,-22%,32µM*,7.9µM*,35µM*,-10%
COc1ccc(C)cc1NC(=O)Nc1cccc(OCc2cc(=O)n3ccc(C)cc3n2)c1,5%,·,·,2%[59 µM],-2%,22%[57 µM]
Cc1cccc(NC(=O)c2ccc(Cl)c(S(=O)(=O)N3CCc4ccccc43)c2)n1,16%,-2%,·,-26%[12.7 µM],-15%,12%
Cc1ccc(S(=O)(=O)N(C)c2ccc3c(ncn3C)c2[N+](=O)[O-])cc1,8%,-15%,·,6%[2.33 µM],-18%,31%
COC(=O)c1ccc(C(=S)N2CCCCC2)cc1,-15%,-12%,14%,21%[12.7 µM],-5%,26%
O=C(Cn1cnc2ccccc2c1=O)N/N=C/c1ccc(Br)cc1,-2%,2%,?,·,-12%,39%
CC(=NNC(=S)N1CCCCC1)c1cccc(C)n1,·,?,·,·,25µM*,?
COc1ccc(/C=C/C(=O)OCC(=O)N2CC(=O)Nc3ccccc32)cc1S(=O)(=O)N1CCOCC1,-11%,-4%,-1%,56µM*,-18%,40%
CNC(=S)Nc1sc2c(c1C(=O)OC)CCC2,4%,-20%,24%,16µM*,89µM*,5%
CCOc1cccc(-c2nnc3sc(C4CCCCC4)nn23)c1,-5%,?,?,35µM*,-25%,?
CC(C)(C)NC(=O)CN(C(=O)CS(=O)CC(=O)Nc1ccc(F)cc1)c1ccccc1 (centres undefined),2%,-6%,11%,50µM*,-16%,22%
Cn1cnc([N+](=O)[O-])c1Oc1cccc2ccccc12,-4%,-13%,-17%,-17%,-19%,36%
Cc1cccc(N2CCN(C(=O)CSCc3ccc(F)cc3)CC2)c1C,49%,·,·,14%[59 µM],17%,34%
NS(=O)(=O)c1cccc(NC(=O)CCC(=O)c2cccs2)c1,2%,-7%,14%,22%[2.33 µM],-14%,10%
O=C(c1ccc(-c2ccccc2)cc1)c1ccc([N+](=O)[O-])cc1,-38%,·,13%,56µM*,·,·
CCOc1ccc(Nc2ccc(S(=O)(=O)N3CCOCC3)cc2[N+](=O)[O-])cc1,·,-2%,·,·,·,·
COc1ccccc1N1CCN(C(=O)c2oc3ccc(F)cc3c2C)CC1,-4%,3%,-11%,-11%[59 µM],-14%,23%

# Bioassay records: PubChem, National Center for Advancing Translational Sciences (NCATS)
